Among the data in PubChem BioAssay (NCI) are growth values, retold here.

The panel holds about 83,000 compounds, 20% with a hit somewhere; the sample as a whole holds those more often.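 In brief: 96-well plates, 48 h treatment, single concentration, percent growth endpoint.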 Unmarked numbers belong to inactive results. Active and inactive are the calls of the source. The calls were made as follows: active = growth percent below 10; inactive = the rest.

Common to all, as to assay: NCI-60 one-dose screen, 48 h (100 = growth as untreated, 0 = no growth, -100 = all killed)
Common to all, as to conditions: 10 µM unless noted

Test [1] deals with RPMI-8226 leukemia.
For test [2], the system named is OVCAR-8 ovarian.
Test [3] concerns OVCAR-5 ovarian.
The test system of test [4] is OVCAR-4 ovarian.
Test [5] concerns SK-OV-3 ovarian.
Test [6] deals with IGROV1 ovarian.
In test [7] the test system is OVCAR-3 ovarian.
Test [8] has as its system HS 578T breast.
For test [9], the system named is NCI/ADR-RES ovarian.
Test [10] deals with SR leukemia.

Take `CCCCN(CCCC)c1ccc(C(=N)c2ccc(N(CCCC)CCCC)cc2)cc1`: the growth is -74.3% (active) in [1]; -82.1% (active) in test [2]; -82.4% (active) in [3]; -79.3% (active) in [4]; -22.6% (active) in [5]; -53.5% (active) in test [6]. The values for the growth in [7] and in [8] were -99.2% (active) and -45% (active), respectively.
Consider `Oc1ccc(Cl)cc1-c1cc(-c2ccc(F)cc2)n[nH]1`, for which the growth in test [1] is 28.2%; in test [2], 73.4%; in test [3] it was 83.6%; in test [4], 25.3%; in [5], 74.8%; in test [6], 40%. For the same compound, the growth is 49.8% in [7], 65.4% in test [8] and 66.4% in test [9].
Consider `COc1ccc(NC(=O)c2cc(OC)c(OC)c(OC)c2)cc1O`, for which the growth was 51.8% in test [1]; 57.6% in [2]; 83.4% in [3]; 57.4% in [4]; 29.1% in [5]; 54.7% in test [6]. For the same compound, the growth was -27.6% (active) in test [7], -10.2% (active) in [8] and 13.2% in test [9].
Turning to `O=S(=O)(NCCNc1nccc(-c2c(-c3ccc(O)cc3)nc3sccn23)n1)c1cccc2ccccc12`, the growth in test [1] is 92.5%; in [2] it was 95.4%; in test [3], 114%; in test [4], 91.6%; in test [5], 106%; in test [6], 105%. In addition, the growth in [7] was 117%; in test [8], 110%; in test [9], 102%.
In the case of `COc1ccc(-c2cc3c(OC)c(OC)c(OC)cc3oc2=O)cc1`, the growth is 54.6% in [1]; 67% in test [2]; 74% in test [3]; 81.3% in test [4]; 67.1% in test [5]; 61.6% in test [6]. In addition, the growth is 5.53% (active) in [7] and 33.3% in test [8].
As to `O=C(/C=C/c1c[nH]c2ccccc12)c1ccc(O)c(CN2CCN(c3ccc(F)cc3)CC2)c1`, the growth is 91% in test [1]; 95.1% in test [2]; 90.8% in test [3]; 93.9% in [4]; 101% in test [5]; 106% in test [6]. The growth in [7] is 103%; in test [8] it was 108%; in test [9] it was 103%.
In the case of `O=C(Nc1ccc2c(c1)OCCO2)C(=O)c1c[nH]c2ccccc12`, the growth in [1] is 21.6%; in test [2], 53.5%; in [3], 45.2%; in test [4] it was 51.2%; in [5], 12.8%; in test [6], 44.5%. In addition, the results for the growth in [7], in test [8] and in [9] were -45.1% (active), 13.1% and -30.3% (active), respectively.
With `CC(O)CN1CCCCC1` (centres undefined), the growth in test [1] is 113%; in test [2], 105%; in [3], 110%; in [4], 109%; in test [5] it was 107%; in [6] it was 106%. Also, the growth was 105% in [7] and 113% in test [8].
In the case of `CCCCCCCC[C@@H](O)CC(=O)N[C@@H](CC(N)=O)C(=O)N[C@@H](CCC(N)=O)C(=O)N[C@@H](CC(=O)c1cc(C)cc(O)c1C(=O)c1c(O)cccc1O)CC(C)C`, the growth was 10.9% in test [1]; 47.6% in test [2]; 39.9% in [3]; 41.1% in test [4]; 63.4% in test [5]; 15.1% in test [6]. Further, the growth in [7] is -3.89% (active); in [8], 26.9%; in [9] it was 93.7%.
As to `O=C(Nc1cccc(-n2cc(-c3ccncc3)c(-c3ccc(Cl)c(O)c3)n2)c1)c1ccccc1`, the growth was 60.5% in test [1]; 50.9% in test [2]; 115% in [3]; 40.7% in test [4]; 80.1% in test [5]; 88% in test [6]. Besides, the growth is 82.1% in test [7], 48.4% in test [8] and 62.7% in test [9].
As to `CN(C)CCN1C(=O)c2ccc3c4c(ccc(c24)C1=O)C(=O)N(CCN=C=S)C3=O`, the growth was -39.7% (active) in test [10]; -88.7% (active) in test [2]; -94.3% (active) in test [4]; -97% (active) in [5]; -64.3% (active) in test [6]; -96.5% (active) in test [7]. In addition, the growth was -6.37% (active) in test [8] and -57.3% (active) in test [9].
Regarding `COc1ccc(C2C=C(c3ccc(OC)c(OC)c3)N=C3SC=C(C)N32)c(Br)c1` (centres undefined), the growth in test [1] is 102%; in test [2], 99.2%; in [3] it was 92.8%; in test [4], 99.6%; in test [5], 107%; in [6], 105%. Also, the growth is 112% in test [7] and 116% in [8].
In the case of `Cc1ccc(-c2nc(C#N)c(S(=O)(=O)n3nc(-c4ccccc4)cc3N)o2)cc1`, the growth was 83.4% in test [1]; 90.4% in test [2]; 106% in [3]; 114% in test [4]; 94.8% in test [5]; 101% in test [6]. Moreover, the growth in test [7] was 17.7%; in [8], 95.6%.
In the case of `COc1ccc(/C=C/c2c(C(C)=O)c(C)nc3ccccc23)cc1`, the growth is 60.2% in test [1]; 85.2% in test [2]; 77% in test [3]; 70.1% in test [4]; 80.8% in test [5]; 76.7% in [6]. Moreover, the growth was 97.6% in test [7], 106% in [8] and 86.6% in test [9].
On to `COc1ccc(-c2cnoc2-c2ccc(OC)cc2O)cc1`, for which the growth in test [1] was 49.6%; in [2], 51.4%; in [3], 64.1%; in test [4], 75.1%; in test [5], 30%; in [6], 51.6%. The growth in test [7] is -11.3% (active); in [8] it was -7.48% (active); in [9], -21% (active).
